Assay results reported in PubChem BioAssay (NCI).
The panel holds about 79,000 compounds, 15% with a hit somewhere; the sample as a whole holds those more often. Rule as the data show it: active = growth inhibition above about 70%; inactive = the rest.

Experiments:
[1] = NCI Yeast Anticancer Drug Screen. Data for the rad50 strain (AID 155);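 also: 0% = growth of vehicle-only cultures of the same strain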; settings: S. cerevisiae rad50 strain growth inhibition; at 50.0 µM; hits give high values
How it was run: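 Vehicle-treated cultures provide the reference for the growth inhibition reported for compound-exposed, repair-deficient yeast.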

[2] = NCI Yeast Anticancer Drug Screen. Data for the mec2-1 strain (AID 157); settings: S. cerevisiae mec2-1 strain, at 50.0 µM, hits give high values
How it was run: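 Cells of the genetically defined mec2-1 yeast strain are incubated with test compound. Inhibition of growth is calculated against vehicle-treated controls.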

[3] = NCI Yeast Anticancer Drug Screen. Data for the sgs1 mgt1 strain (AID 161);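 also: 0% = growth of cultures given vehicle only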; settings: S. cerevisiae sgs1 mgt1 strain, at 50.0 µM, hits give high values
How it was run: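 Test agents were incubated with a DNA-repair-mutant yeast strain. Growth was then read and compared against vehicle-treated controls.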

[4] = NCI Yeast Anticancer Drug Screen. Data for the cln2 rad14 strain (AID 165);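 also: 0% = growth equal to vehicle treated cultures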; settings: S. cerevisiae cln2 rad14 strain, at 50.0 µM, hits give high values
How it was run: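 The screen exposed genetically defined yeast (cln2 rad14) to test compounds and scored growth inhibition relative to vehicle-treated controls.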

[5] = NCI Yeast Anticancer Drug Screen. Data for the bub3 strain (AID 167); settings: S. cerevisiae bub3 mutant strain, at 50.0 µM, hits give high values
How it was run: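 Mutant yeast screening strain plus compound; vehicle-treated cultures serve as the 0% inhibition reference.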

[6] = NCI Yeast Anticancer Drug Screen. Data for the mlh1 rad18 strain (AID 175); settings: S. cerevisiae mlh1 rad18 strain growth inhibition; at 50.0 µM; hits give high values
How it was run: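 Compound-treated yeast growth, normalised to vehicle controls. Strain bears defined DNA repair mutations.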

Measured: growth inhibition

Cc1nc(N)c(N2CCN(Cc3ccccc3)CC2)c(=O)[nH]1
inactive: [1] -26.4% | [2] 1.85% | [3] -33.9% | [4] 16.8% | [5] 29.6% | [6] -25.3%

O=c1cc(CC(O)(C(F)(F)Cl)C(F)(F)Cl)[nH]n1-c1ccccc1
inactive: [1] -27.9% | [2] 4.05% | [3] -7.75% | [4] 11.4% | [5] -22.1% | [6] -5.65%

CCC(=O)Oc1ccc(Cl)cc1C
inactive: [1] -0.3% | [2] 7.7% | [3] 1.75% | [4] 5.55% | [5] 1.75% | [6] -13.3%

CCCCCCCCCCCCCCCCSC1=C(Cl)C(=O)C(OC)=C(OC)C1=O
inactive: [1] 25.6% | [2] -4.7% | [3] 21.1% | [4] -26% | [5] 0.25% | [6] 9.4%

CO[C@H]1C=CO[C@@]2(C)Oc3c(C)c(O)c4c(O)c(c(CN5CCN(C)CC5)c(O)c4c3C2=O)NC(=O)/C(C)=C\C=C[C@H](C)[C@H](O)C(C)[C@@H](O)C(C)[C@H](OC(C)=O)[C@@H]1C (stereo not given in full)
inactive: [1] -14.5% | [2] -4.85% | [3] -21.1% | [4] 54% | [5] -36.2% | [6] -34.4%

[Co+2].[NH-]C(Cc1ccc(O)cc1)C(=O)O.[NH-]C(Cc1ccc(O)cc1)C(=O)O (stereo not given)
inactive: [1] 56.5% | [2] 10.2% | [3] 5.8% | [4] 16.3% | [5] 16% | [6] 34%

N#CC1(C(c2cccc3ccccc23)c2cccc3ccc4ccccc4c23)CC(=O)OC1=O (stereo not given)
inactive: [1] 5.25% | [2] -11.4% | [3] 14.1% | [4] 12.1% | [5] -2.55% | [6] 9.65%

Cc1nc2ccccc2nc1CC(O)(c1ccccc1)c1cccc2ccccc12 (stereo not given)
inactive: [1] 55.8% | [2] 18.9% | [3] 37.4% | [4] 26.9% | [5] 13.2% | [6] 38.4%

CC1=NOC2(C1)/C(=N/O)CCC/C2=N\O (stereo not given)
inactive: [1] -3.65% | [2] -25.1% | [3] -1.5% | [4] 20.9% | [5] -11.6% | [6] 0.45%

c1ccc2c(c1)Cc1c(-c3ccncc3)n[nH]c1-2
inactive: [1] 48.8% | [2] 33% | [3] 41.6% | [4] 10.3% | [5] 19.3% | [6] 60.1%

C(=C1\COC(c2ccccc2)=N1)/c1ccc2c(c1)OCO2
inactive: [1] -13.2% | [2] 14.8% | [3] 13.8% | [4] -19.6% | [5] -5% | [6] 26.9%

CN(C)C(=S)/N=C1\SCS(=O)(=O)N1C
inactive: [1] 14.2% | [2] 6.55% | [3] -6% | [4] 7.7% | [5] -6.6% | [6] 9.15%

CC(C)C(=O)OC1(Cc2cccc[n+]2C)CCCCC1
inactive: [1] 8.8% | [2] 9.6% | [3] 22.6% | [4] 27.4% | [5] 12.9% | [6] 1.45%

COc1ccc(Cl)[n+]([O-])n1
inactive: [1] -20.3% | [2] -4.15% | [3] -2% | [4] 0.8% | [5] -10.3% | [6] -29.6%

Cc1cc2c(c(O)c1-c1c(C)cc(O)c3c1C(=O)C=CC3=O)C(=O)C=CC2=O
inactive: [1] -7.1% | [2] -43.4% | [3] -8.5% | [4] -0.2% | [5] -27.9% | [6] -43.2%

CC(=O)OC1=C(C)C2=C3OC(=O)C(C)=C3CC[C@@]2(C)[C@@H](Cl)[C@@H]1Cl
inactive: [1] 40.9% | [2] -45.9% | [3] -2.6% | [4] -5.85% | [5] -15.2% | [6] -57.9%

Brc1cccc(N=NN2CCCC2)c1
inactive: [1] 14.7% | [2] 25.4% | [3] 28.9% | [4] 9.6% | [5] 7.7% | [6] 47.1%

CC(C)CNC(=O)/C=C/c1ccc2c(c1)OCO2
inactive: [1] 13.5% | [2] -19.1% | [3] -1.4% | [4] 3.4% | [5] 6.45% | [6] -15.1%

NC(=S)N/N=C/c1ccc(Cl)cc1Cl
inactive: [1] 65.7% | [2] 42.5% | [3] 35.9% | [4] 28.3% | [5] 45.2% | [6] 38.7%

COC(=O)C(=O)c1c(C(=O)OC)nc2nnc(N)n2c1-c1ccc(O)c(OC)c1
inactive: [1] 0.5% | [2] -11.9% | [3] -2.65% | [4] -31.8% | [5] 16.5% | [6] -9.9%
